# From PubChem BioAssay
# Unmarked numbers belong to inactive results. A call without a number means that no potency is given here. For part of these data: Potency and affinity values are given separately. The source made the active and inactive calls.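 How the source made its calls, unless noted: active means hit in primary screen, with calcium signal over 5 SD above buffer well mean in both duplicates; inactive means the rest.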
# Columns and labels:
# [1] = system: TRPC4 beta (transient receptor potential cation channel C4), mouse; assay: activators of mouse TRPC4 channel, confirmation, cell-based, Fluo4 calcium, HEK293 TRPC4beta/mu-opioid, duplicates, 10 µM (AID 2426;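 active means fluorescence ratio normalized to control raised more than 50% in primary screen plus both repeat runs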); conditions: Fluo4 calcium fluorescence, at 10 µM; stronger effect = higher value
# [2] = system: transient receptor potential cation channel C4 beta (TRPC4), mouse; assay: activators of mouse TRPC4 channel, confirmation, cell-based, second round, Fluo4, HEK293 TRPC4beta/mu-opioid, 1 µM (AID 2461;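 active means primary screen active and over 50% activation in each of two duplicate runs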); conditions: Fluo4 calcium fluorescence, at 1 µM; stronger effect = higher value
# [3] = system: TRPC4 (transient receptor potential cation channel C4 beta), mouse; assay: positive allosteric modulators of mouse TRPC4, confirmation, cell-based, second round, Fluo-4, HEK293 TRPC4beta/mu-opioid, 1 µM (AID 2554;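 active means primary screen hit whose fluorescence ratio, in both repeats, exceeds the weak agonist control mean by 3 SD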); conditions: DAMGO EC20, Fluo-4 calcium flux, at 1 µM; stronger effect = higher value
# [4] = system: TRPC4 beta (transient receptor potential cation channel C4), mouse; assay: positive allosteric modulators of mouse TRPC4, confirmation, cell-based, Fluo-4, HEK293 TRPC4beta/mu-opioid (AID 2555;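 active means primary screen hit whose calcium fluorescence ratio, in both repeats, exceeds the weak agonist control mean by 3 SD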); conditions: DAMGO EC20, Fluo-4 calcium flux, at 10 µM; stronger effect = higher value
# [5] = biological target: Short transient receptor potential channel 4 (Mus musculus) (UniProt Q9QUQ5); assay: inhibitors of mouse TRPC4 channel, confirmation, cell-based, Fluo4, HEK293 TRPC4beta/mu-opioid (AID 2636;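 active means calcium signal cut by more than 3 SD below the full-agonist control yet still positive, in both repeats and the earlier primary screen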); conditions: DAMGO, Fluo4 calcium flux, at 10 µM; stronger effect = higher value
# [6] = biological target: Short transient receptor potential channel 4 (Mus musculus) (UniProt Q9QUQ5); assay: inhibitors of mouse TRPC4 channel, confirmation, cell-based, second round, Fluo4, HEK293 TRPC4beta/mu-opioid, 1 µM (AID 2637;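 active means calcium signal ratio cut to more than 3 SD under the fully stimulated control mean yet still positive, in both repeats and the primary screen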); conditions: Fluo4 calcium flux, DAMGO, at 1 µM; stronger effect = higher value
# [7] = biological target: Short transient receptor potential channel 4 (Mus musculus) (UniProt Q9QUQ5); assay: TRPC4 positive allosteric modulators, dose response, cell-based, HEK293 TRPC4/mu-opioid, Fluo-4 calcium, EC20 DAMGO (AID 434941;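 active means earlier screen potentiator hit that boosts the TRPC4 ion channel at some dose, with a dose response; inactive means no potentiation, no dose response, or not a prior hit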;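 further: calcium entry triggered by an EC20 dose of DAMGO at the co-expressed mu-opioid receptor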)
# [8] = biological target: Short transient receptor potential channel 6 (Mus musculus) (UniProt Q61143); assay: inhibition of mouse TRPC6 channel, confirmation, selectivity assay for TRPC4 inhibitor project, cell-based, HEK293, membrane potential dye, duplicate (AID 434948;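 active means active in primary screen and both duplicates, each dropping signal beyond three positive-control SD with fluorescence still positive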); conditions: HEK293 TRPC6, membrane potential dye fluorescence, at 10 µM, stimulated with maximal-effect acetylcholine; stronger effect = higher value
# [9] = biological target: Short transient receptor potential channel 6 (Mus musculus) (UniProt Q61143); assay: activation of mouse TRPC6 channel, confirmation, selectivity assay for TRPC4 activator project, cell-based, HEK293, membrane potential dye, duplicate (AID 434950;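 active means membrane potential signal rise above negative control mean plus 3 SD in both duplicates, also active in the earlier TRPC4 screen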); conditions: HEK293 TRPC6, membrane potential fluorescence, at 10 µM; stronger effect = higher value
# [10] = biological target: Short transient receptor potential channel 6 (Mus musculus) (UniProt Q61143); assay: TRPC6 potentiation by TRPC4 potentiator hits, confirmation, selectivity assay for TRPC4 potentiator project, HEK293 cells, membrane potential dye, duplicate (AID 434952;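 active means compound raising the membrane signal above positive-control mean plus 3 SD in both repeats, and a primary screen hit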); conditions: HEK293 TRPC6, membrane potential dye fluorescence, at 10 µM, maximal acetylcholine added after compound; stronger effect = higher value
# [11] = biological target: Short transient receptor potential channel 4 (Mus musculus) (UniProt Q9QUQ5); assay: calcium flux activators in TRPC4/5HT1a cells, counter-screen for TRPC4 activator project, cell-based, second counter screen, HEK293 TRPC4/5HT1a, Fluo-4 (AID 434977;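 active means calcium signal rise above buffer-control mean plus 5 SD in both duplicates, and also a hit in the primary screen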); conditions: Fluo-4 calcium flux, at 10 µM; stronger effect = higher value
# [12] = calcium flux inhibitors in TRPC4/5HT1a cells, confirmation, counter-screen for TRPC4 inhibitor project, cell-based, second counter screen, HEK293 TRPC4/5HT1a, Fluo-4 (AID 434978;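 active means primary screen active whose calcium signal fell more than 3 SD beyond the full-serotonin control mean in both duplicate plates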;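 on outcome: serotonin given first at submaximal then at maximal dose after compound preincubation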); conditions: Fluo-4 calcium flux, at 10 µM, serotonin added to trigger calcium flux; stronger effect = higher value
# [13] = system: TRPC4 (mouse), co-expressed with 5HT1a in HEK293; assay: calcium flux potentiators in TRPC4/5HT1a cells, confirmation, counter-screen for TRPC4 potentiator project, cell-based, second counter screen, HEK293 TRPC4/5HT1a, Fluo-4 (AID 434979;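 active means signal rise over 3 SD above mean of control wells given weak agonist, in both repeats and first screen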); conditions: Fluo-4 calcium flux, at 10 µM, serotonin added at its EC20 dose; stronger effect = higher value
# [14] = calcium flux activation in mu-opioid HEK293 cells, confirmation, counter-screen for TRPC4 activator project, cell-based, HEK293 mu-opioid receptor line (AID 449723); conditions: Fluo-4 calcium fluorescence, at 10 µM; stronger effect = higher value;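 further: counter screen cells carry the mu-opioid receptor alone and lack TRPC4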
# [15] = calcium flux enhancement in mu-opioid HEK293 cells, confirmation, counter-screen for TRPC4 allosteric potentiator project, cell-based, HEK293 mu-opioid receptor line (AID 449724;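 active means calcium signal rise more than 3 SD above the low-dose agonist control mean, in both duplicate plates and the primary screen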); conditions: Fluo-4 calcium flux, at 10 µM, compound added before EC20 DAMGO stimulus; stronger effect = higher value
# Sequence of Short transient receptor potential channel 4 (Mus musculus) (Q9QUQ5 whole entry, looked up): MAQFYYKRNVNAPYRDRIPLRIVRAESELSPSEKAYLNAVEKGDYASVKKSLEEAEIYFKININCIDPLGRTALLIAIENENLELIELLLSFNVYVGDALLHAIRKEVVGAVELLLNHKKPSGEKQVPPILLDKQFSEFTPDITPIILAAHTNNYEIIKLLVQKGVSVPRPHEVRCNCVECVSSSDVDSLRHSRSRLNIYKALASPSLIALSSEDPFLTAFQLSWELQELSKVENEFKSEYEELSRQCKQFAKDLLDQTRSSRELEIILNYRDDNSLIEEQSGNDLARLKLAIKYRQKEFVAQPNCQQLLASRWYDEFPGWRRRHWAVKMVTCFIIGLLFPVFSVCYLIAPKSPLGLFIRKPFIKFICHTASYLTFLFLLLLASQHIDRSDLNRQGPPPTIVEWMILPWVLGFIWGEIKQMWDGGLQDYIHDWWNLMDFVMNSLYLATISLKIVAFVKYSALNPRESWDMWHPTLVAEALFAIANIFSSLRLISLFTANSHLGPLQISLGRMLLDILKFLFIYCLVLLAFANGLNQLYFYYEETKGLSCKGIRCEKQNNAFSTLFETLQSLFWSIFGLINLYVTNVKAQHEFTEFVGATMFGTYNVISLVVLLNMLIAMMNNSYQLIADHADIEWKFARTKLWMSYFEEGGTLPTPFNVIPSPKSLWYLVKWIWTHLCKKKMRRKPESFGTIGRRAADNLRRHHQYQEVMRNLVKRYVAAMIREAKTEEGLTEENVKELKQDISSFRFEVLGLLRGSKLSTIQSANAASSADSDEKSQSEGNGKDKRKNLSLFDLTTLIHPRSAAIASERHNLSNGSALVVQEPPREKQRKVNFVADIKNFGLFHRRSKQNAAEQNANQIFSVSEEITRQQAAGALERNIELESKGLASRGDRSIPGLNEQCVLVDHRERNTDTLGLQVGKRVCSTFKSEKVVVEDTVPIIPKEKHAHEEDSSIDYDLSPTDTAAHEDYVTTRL
# Sequence of Short transient receptor potential channel 6 (Mus musculus) (Q61143 whole entry, looked up): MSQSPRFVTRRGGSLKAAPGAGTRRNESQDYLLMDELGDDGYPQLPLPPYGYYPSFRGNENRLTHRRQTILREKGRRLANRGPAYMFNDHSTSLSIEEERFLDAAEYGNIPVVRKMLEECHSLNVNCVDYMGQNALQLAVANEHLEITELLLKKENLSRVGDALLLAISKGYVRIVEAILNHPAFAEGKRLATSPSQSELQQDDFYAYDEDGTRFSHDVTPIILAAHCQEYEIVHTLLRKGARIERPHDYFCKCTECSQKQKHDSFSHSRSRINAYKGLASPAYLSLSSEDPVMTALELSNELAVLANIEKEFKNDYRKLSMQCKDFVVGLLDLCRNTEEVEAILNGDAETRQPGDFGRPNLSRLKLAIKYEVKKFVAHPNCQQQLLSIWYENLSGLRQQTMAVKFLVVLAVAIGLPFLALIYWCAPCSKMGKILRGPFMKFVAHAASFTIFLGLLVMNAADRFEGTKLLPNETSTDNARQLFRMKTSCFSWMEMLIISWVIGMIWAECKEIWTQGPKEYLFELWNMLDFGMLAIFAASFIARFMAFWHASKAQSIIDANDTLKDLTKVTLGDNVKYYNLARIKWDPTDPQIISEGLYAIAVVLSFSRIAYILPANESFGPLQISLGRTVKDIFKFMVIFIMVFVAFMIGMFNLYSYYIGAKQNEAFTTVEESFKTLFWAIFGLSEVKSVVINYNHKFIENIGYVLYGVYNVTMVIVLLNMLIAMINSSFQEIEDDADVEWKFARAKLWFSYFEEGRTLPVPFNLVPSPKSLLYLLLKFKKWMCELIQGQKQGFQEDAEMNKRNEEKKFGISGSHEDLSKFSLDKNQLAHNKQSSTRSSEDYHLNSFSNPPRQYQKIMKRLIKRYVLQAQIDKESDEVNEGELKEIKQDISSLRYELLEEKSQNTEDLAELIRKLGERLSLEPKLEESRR
smiles,measurement,setting,value
CN(C)C(CNC(=O)c1cc2ccccc2oc1=O)c1ccccc1 (stereo not given),activation,[1],65% (active)
same,outcome,[2],inactive
same,outcome,[3],inactive
same,outcome,[4],inactive
same,outcome,[5],inactive
same,inhibition,[6],76% (active)
same,outcome,[7],inactive
same,outcome,[8],inactive
same,outcome,[9],inactive
same,outcome,[10],inactive
same,outcome,[11],inactive
same,outcome,[12],inactive
same,outcome,[13],inactive
same,outcome,[14],inactive
same,outcome,[15],inactive
COc1ccc(CCN(C)CCN2C(=O)c3ccccc3C2=O)cc1OC,activation,[1],252% (active)
same,activation,[2],103% (active)
same,outcome,[3],inactive
same,outcome,[4],inactive
same,outcome,[5],inactive
same,inhibition,[6],43% (active)
same,outcome,[7],inactive
same,outcome,[8],inactive
same,outcome,[9],inactive
same,outcome,[10],inactive
same,activation,[11],96.5% (active)
same,inhibition,[12],1.2% (active)
same,outcome,[13],inactive
same,outcome,[14],inactive
same,outcome,[15],inactive
CCOC(=O)C1(CC2CC2)CCN(Cc2ccc3cccc(F)c3n2)CC1,activation,[1],129% (active)
same,outcome,[2],inactive
same,outcome,[3],inactive
same,outcome,[4],inactive
same,inhibition,[5],89% (active)
same,outcome,[6],inactive
same,outcome,[7],inactive
same,outcome,[8],inactive
same,activation,[9],50.5% (active)
same,outcome,[10],inactive
same,activation,[11],19.5% (active)
same,inhibition,[12],30.9% (active)
same,outcome,[13],inactive
same,outcome,[14],inactive
same,outcome,[15],inactive
Cc1ccc(COn2c(-c3ccc(Cl)cc3Cl)nc3ncccc32)cc1,outcome,[1],inactive
same,outcome,[2],inactive
same,outcome,[3],inactive
same,outcome,[4],inactive
same,outcome,[5],inactive
same,outcome,[6],inactive
same,outcome,[7],inactive
same,outcome,[8],inactive
same,activation,[9],46% (active)
same,outcome,[10],inactive
same,outcome,[11],inactive
same,outcome,[12],inactive
same,outcome,[13],inactive
same,outcome,[14],inactive
same,outcome,[15],inactive
O=C(NCc1ccccc1)C1=C[C@H](c2ccc3c(c2)OCO3)C[C@H](OCc2ccc(CO)cc2)O1,activation,[1],142% (active)
same,outcome,[2],inactive
same,outcome,[3],inactive
same,outcome,[4],inactive
same,outcome,[5],inactive
same,outcome,[6],inactive
same,outcome,[7],inactive
same,outcome,[8],inactive
same,outcome,[9],inactive
same,outcome,[10],inactive
same,activation,[11],115% (active)
same,inhibition,[12],18.1% (active)
same,outcome,[13],inactive
same,outcome,[14],inactive
same,outcome,[15],inactive
O=c1c2c(-c3ccccc3)csc2ncn1/N=C/c1cccc([N+](=O)[O-])c1O,outcome,[1],inactive
same,outcome,[2],inactive
same,outcome,[3],inactive
same,outcome,[4],inactive
same,inhibition,[5],90% (active)
same,inhibition,[6],39% (active)
same,outcome,[7],inactive
same,outcome,[8],inactive
same,outcome,[9],inactive
same,outcome,[10],inactive
same,activation,[11],36.1% (active)
same,inhibition,[12],27.2% (active)
same,outcome,[13],inactive
same,outcome,[14],inactive
same,outcome,[15],inactive
CCOC(=O)C1(CCc2ccccc2)CCN(Cc2ccc(O)cc2)CC1,outcome,[1],inactive
same,outcome,[2],inactive
same,outcome,[3],inactive
same,outcome,[4],inactive
same,inhibition,[5],88% (active)
same,outcome,[6],inactive
same,outcome,[7],inactive
same,outcome,[8],inactive
same,activation,[9],69% (active)
same,outcome,[10],inactive
same,outcome,[11],inactive
same,outcome,[12],inactive
same,outcome,[13],inactive
same,outcome,[14],inactive
same,outcome,[15],inactive
